# Laboratory results from the supplement of paper PMC7156485.
# Values joined by “and” are separate entries in the source; they are usually repeats but may differ in a detail not shown here. Equal entries are not always repeated. ± gives the standard deviation of the averaged measurements.
# Test system: TDF
# Experiment: cell number relative to DMSO (% of DMSO); higher = more cells (less growth inhibition / toxicity)
# Details: concentration: 10 µM; 24 h
# Method in brief: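 Six fields per well were imaged at ×10 after the cells were fixed in 3.7% formaldehyde and stained with a rabbit anti-H1.0 antibody, an AlexaFluor 647 secondary and DAPI. The HCC1569 and TDF cells had been plated at 800 per well in 384-well plates (RPMI, 10% FBS) and treated in triplicate with compounds at 10 µM for 24 h at 37 °C. The values are the median of replicates of H1.0 nuclear intensity or cell number, as percent of the plate control. Smoothing for positional effects was applied to HCC1569 data.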
# 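Further: TDF denotes transformed human dermal fibroblasts of mesenchymal origin.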
row,SMILES,cell number
1,CC[C@H](C)C(=O)O[C@H]1C[C@H](O)C=C2C=C[C@H](C)[C@H](CC[C@@H](O)C[C@@H](O)CC(=O)[O-])[C@H]21.[Na+],93.2
2,CC1(C)CNc2cc(NC(=O)c3cccnc3NCc3ccncc3)ccc21 [Motesanib],91.4
3,COCCc1ccc(OCC(O)CNC(C)C)cc1 (stereo not drawn) [Metoprolol],99.5
4,CON=C(C(=O)NC1C(=O)N2C(C(=O)[O-])=C(CSc3nc(=O)c([O-])nn3C)CSC12)c1csc(N)n1.[Na+].[Na+] (stereo not drawn) [Ceftriaxone sodium],99.8
5,"COc1cc(C=Cc2ccccc2)oc(=O)c1 [5,6-Dehydrokawain]",97.5
6,O=c1cc(-c2ccc(O)c(O)c2)oc2cc(O)cc(O)c12 [Luteolin],62.6 ± 57
7,O=C(Nc1ccc(Oc2ccnc3[nH]ccc23)c(F)c1)c1cccn(-c2ccc(F)cc2)c1=O,103
8,CC(O)(P(=O)([O-])O)P(=O)([O-])O [Etidronate],106
9,Cl.NO [Hydroxylamine hydrochloride],95.5
10,N#CC(=Cc1ccc(O)c(O)c1)C(=O)c1ccc(O)c(O)c1 [Tyrphostin AG 538],97.3
11,COc1cc2c(Nc3ccc(NC(=O)c4ccccc4)cc3)ncnc2cc1OCCCN1CCOCC1,44
12,COc1c(N2CCNC(C)C2)c(F)cc2c(=O)c(C(=O)O)cn(C3CC3)c12 (stereo not drawn) [Gatifloxacin],107
13,NS(=O)(=O)c1cc(C(=O)O)c(NCc2ccco2)cc1Cl [Furosemide],110 ± 1.9
14,COCCOC(=O)C1=C(C)NC(C)=C(C(=O)OCC=Cc2ccccc2)C1c1cccc([N+](=O)[O-])c1 (stereo not drawn) [Cilnidipine],108
15,CCC(C(=O)C(C)C(O)C(C)CCc1ccc(C)c(O)c1C(=O)[O-])C1OC(CC)(C2CCC(O)(CC)C(C)O2)CC1C.[Na+] (stereo not drawn) [Lasalocid A],88.5
16,Cc1nc(C(=O)N2CCC[C@H]2Cc2nnc(-c3ccccc3)o2)c(-c2ccccc2F)s1,113
17,CCCCCCCCC=CCCCCCCCCCCCC(=O)O [13(Z)-Docosenoic acid],108
18,Cc1cccc(Nc2cc(Cl)nc(SCC(=O)O)n2)c1C,104
19,CC1=C(CC(=O)O)c2cc(F)ccc2C1=Cc1ccc(S(C)=O)cc1 (stereo not drawn) [Sulindac],111 ± 6.2
20,CCOc1cc(N2CCC(O)CC2)ccc1Nc1ncc2c(n1)N(C)c1ccccc1C(=O)N2C,72.2
21,Cl.Fc1cccc(CN(C2=NCCN2)c2c(Cl)cccc2Cl)c1 [IMID-4F hydrochloride],99.7
22,COc1ccc(-c2cc(=O)c3c(O)c(OC)c(OC)cc3o2)cc1O,80.2
23,C[C@]12CCC(=O)C=C1CC[C@@H]1[C@@H]2[C@@H](O)C[C@@]2(C)[C@H]1CC[C@]2(O)C(=O)COC(=O)CCC(=O)[O-].[Na+],99.8
24,COc1c(N2CC3CCCNC3C2)c(F)cc2c(=O)c(C(=O)O)cn(C3CC3)c12.Cl (stereo not drawn) [Moxifloxacin.HCl],122
25,CCCCCC(O)C=CC1C(O)CC2CC(=CCCCC(=O)O)CC21 (stereo not drawn) [Carbacyclin],99.1
26,c1cc(OCCN2CCCCC2)cc(-c2n[nH]c3ccc(-c4ncn[nH]4)cc23)c1,107
27,N#CC(=C(N)Sc1ccccc1N)C(C#N)=C(N)Sc1ccccc1N,95.9 and 96.9
28,"CCCn1c(=O)c2[nH]c(C3CCCC3)nc2n(CCC)c1=O [8-Cyclopentyl-1,3-dipropylxanthine]",92.5
